# Compound activity: PubChem, SRMLSC
# Sampled rows, rich in hits. Any-hit rate of the full collection: about 6.3%.
# Spn PMK inh = S. pneumoniae PMK inhibitors, primary screen, biochemical, mevalonate pathway, pilot trial included. phosphomevalonate kinase (Streptococcus pneumoniae D39). purified PMK, PK/LDH-coupled NADH absorbance 340 nm. inhibition, % at 10 µM. hit rate 0.49% among 65,000. AID 539, 2006;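 active = top-ranked compounds by inhibition in the single 10 µM screen, taking a fixed number of the strongest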
# DPM-DC inhibit = S. pneumoniae DPM-DC inhibitors, primary screen, biochemical, PK/LDH-coupled NADH fluorescence; diphosphomevalonate decarboxylase (Streptococcus pneumoniae D39); purified DPM-DC; calls only at 10 µM; hit rate 0.49% among 65,000; AID 556, 2006;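 active = the 320 compounds with the highest percent inhibition in the single-dose primary screen, excluding strongly autofluorescent ones, cut at about 32% in these data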;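 note: kinetic rate of NADH fluorescence loss reporting ADP formed by the decarboxylase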
# Fluor 339 460 = intrinsic fluorescence of library compounds, ex339/em460 – biochemical, MLSMR library, data from DPM-DC assay, artefact control, profiling panel. compound autofluorescence, ex339/em460 nm, NADH buffer; stronger effect = higher value; 1 = no-compound wells, NADH background. AID 709, 2007. fluorescence fold increase at 10 µM. hit rate 5.5% among 65,000;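 active = at 10 µM, mean starting fluorescence two-fold or more over control wells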;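 note: signal is the first read of a kinetic run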
# NADH enzymes = inhibitors of PK/LDH coupling enzymes, profiling panel, artefact control, biochemical, MLSMR library | IC50, µM (top dose mostly 10 µM) | coupled PK/LDH NADH assays, four targets | AID 774, 2007 | hit rate 0.02% among 65,000;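 active = single-dose screening hits from any of four coupled enzyme assays that gave an IC50 when retested across doses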;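 note: the DPM-DC format reads NADH fluorescence rather than 340 nm absorbance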
# Spn MK inh = S. pneumoniae MK inhibitors, primary screen, biochemical, PK/LDH-coupled NADH absorbance; mevalonate kinase [Streptococcus pneumoniae D39]; purified MK, PK/LDH-coupled NADH absorbance 340 nm; inhibition, % at 10 µM; hit rate 0.48% among 65,000;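 active = ranked among the strongest by inhibition in the single 10 µM screen, a fixed top-ranked set picked for dose follow-up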
# Abs 340nm = compound light absorbance at 340 nm, profiling panel, artefact control, biochemical, MLSMR library, data from PS, PMK, MK assays. compound absorbance at 340 nm, fold over control. fold change at 10 µM. 65,000 tested, under 10 active;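 active = at 10 µM dose, initial 340 nm absorbance at least 2 fold that of control wells; inactive = change under 2 fold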;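 note: initial absorbance extrapolated from kinetic A340 decline of NADH oxidation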
# A number is an active result; n = inactive; x = no result shown; + = active, no number.
SMILES,Spn PMK inh,DPM-DC inhibit,Fluor 339 460,NADH enzymes,Spn MK inh,Abs 340nm
CCNC(=O)c1cc2c(=O)n3cccc(C)c3nc2n1C,n,x,5,n,n,n
COc1ccc(S(=O)(=O)Nc2nnc(C)s2)cc1,30.0,n,n,n,n,n
O=C(O)CCc1ccc(-c2cccs2)n1CC1CCCO1 (stereo not drawn),n,n,2.98,n,n,n
CCOC(=O)c1c(NC(=O)OC)sc2c1CCC2,n,n,n,n,n,n
COCCn1nnnc1CN(Cc1cccnc1)Cc1cc2cc(OC)ccc2[nH]c1=O,n,+,2.2,n,n,n
Cc1nc2ccccc2n2c(O)c(CC(=O)O)cc12,42.0,n,n,n,n,n
COc1cc2[nH]c3c(N4CCC(C(N)=O)CC4)ncnc3c2cc1OC,n,n,2.8,n,n,n
CCN(CC)Cc1c[nH]c2c(C(=O)OC)cccc12,n,x,2.12,n,n,n
Cc1cc(C)n2nc(SCc3cc(=O)n4ccccc4n3)nc2n1,n,n,n,n,n,n
COc1cccc(N(C(=O)CNC(=O)c2ccco2)C(C(=O)NC2CCCCC2)c2ccncc2)c1 (stereo not drawn),n,n,n,n,n,n
Cc1nnsc1-c1nc2ccccc2[nH]1,n,x,4.9,n,n,n
CCCCCCNc1cc2n(c(=O)n1)CCc1cc(OC)c(OC)cc1-2,n,x,3.4,n,n,n
Cc1nn(-c2ccccc2)c2sc(C(=O)OCC(=O)N3CCCCC3)cc12,n,x,4.01,n,n,n
O=C(CCC(=O)c1ccc(F)cc1)OC1CCOC1=O (stereo not drawn),n,n,n,n,n,n
CCCCn1c(NC(=O)c2ccc(F)cc2)c(C#N)c2nc3ccccc3nc21,n,x,5,n,n,n
O=c1c(-c2ccc(F)cc2)coc2cc(O)ccc12,n,x,2.18,n,n,n
COc1ccc(-c2cc(C(F)(F)F)nc(SCC(=O)Nc3cc(C)on3)n2)cc1OC,n,x,3.78,n,n,n
COc1ccc(NC(=O)NS(=O)(=O)c2ccc(C)cc2)c(OC)c1,n,n,n,n,n,n
CCOc1ccccc1Oc1c(C)oc2cc(OC(=O)N3CCOCC3)ccc2c1=O,n,n,n,n,n,n
COC(=O)c1ccccc1NC(=O)N1CCN(C(=O)c2ccco2)CC1,n,n,n,n,n,n
CCOC(=O)C1CCN(S(=O)(=O)c2ccc(-c3nc4ccccc4s3)s2)CC1,n,n,2.2,n,n,n
CS(=O)(=O)N1CCCC(C(=O)NCCc2ccc(Cl)cc2)C1 (stereo not drawn),26.0,n,n,n,n,n
CC(=O)C(Sc1nc(-c2ccco2)nc2c1c(=O)n(C)c(=O)n2C)C(=O)N(C)C (stereo not drawn),n,n,2.2,n,n,n
CCCn1c(=NC(=O)c2ccc3c(c2)OCO3)c(C#N)cc2c(=O)n3cccc(C)c3nc21,n,n,n,n,n,n
CC(C)(CO)NC(=O)C(c1ccccc1)c1ccccc1,n,+,n,n,n,n
SMILES,Spn PMK inh,DPM-DC inhibit,Fluor 339 460,NADH enzymes,Spn MK inh,Abs 340nm
O=C(OCc1cccs1)c1ccccc1NS(=O)(=O)c1ccc2c(c1)OCCO2,n,n,n,n,n,n
N#Cc1nc(COc2ccccc2F)oc1NCCCn1ccnc1,n,n,n,n,n,n
CC1(C)CC(=O)C2=C(C1)N(c1cccc(O)c1)C1=C(C2)C(=O)CC(C)(C)C1,n,x,3.6,n,n,n
CCN(CC)CCNc1nc(-c2ccco2)c2c(c1C#N)CC(C)(C)OC2,n,x,2.33,n,n,n
COc1ccc(-n2nnnc2Sc2ccc(S(=O)(=O)N3CCOCC3)cn2)cc1,n,n,n,n,n,n
O=C(Nc1ccccn1)c1cccc(S(=O)(=O)N2CCOCC2)c1,n,n,n,n,n,n
N#Cc1sc2nc3c(c(-c4cccnc4)c2c1N)CCC3,n,n,n,n,n,n
C=CCSc1nnc2c(n1)OC=Nc1ccccc1-2,n,n,n,n,n,n
O=C(NCc1ccc(F)cc1)c1cnc2sccn2c1=O,n,x,2.1,n,n,n
CCN1C(=O)c2cccc3c(S(=O)(=O)NCc4ccco4)ccc1c23,n,n,2.3,n,n,n
CCN(CC)CCNC(=O)c1ccccn1,n,n,n,n,n,n
CCOc1ccc2[nH]c(=O)c(C(c3nnnn3C3CCCCC3)N3CCN(C)CC3)cc2c1 (stereo not drawn),n,x,4.4,n,n,n
Cc1occc1C(=O)Nc1sc2c(c1C(N)=O)CCCCC2,n,n,n,n,n,n
CC(C)(C)NC(=O)CN(C(=O)C1(C)CC(=O)N=C2C=CC=CN21)C1CCCC1 (stereo not drawn),n,x,3.78,n,n,n
Cc1cccc(C(=O)Nc2cc(=O)n(C)c(=O)n2C)c1,n,+,n,n,n,n
CS(=O)(=O)N(CCc1ccccc1)CC(=O)NCC1CCCO1 (stereo not drawn),n,n,n,n,n,n
CCOC(=O)c1cnc2c(C)cccc2c1NCc1ccco1,n,n,n,n,n,n
COc1ccccc1N(CN1CCCC1=O)C(=O)COc1ccccc1,n,n,n,n,n,n
COc1ccc(NC(=O)c2cnc3sccn3c2=O)cc1,n,n,n,n,n,n
O=C(c1cc(-c2ccccc2)nc2ccccc12)N1CCOCC1,n,n,n,n,n,n
CCOC(=O)c1ccccc1NC1OC(=O)c2ccccc21 (stereo not drawn),n,x,3.6,n,n,n
CC1(C)CCCN(C(=O)c2coc(=O)c(Br)c2)C1,n,x,3.7,n,n,n
Cc1c(OCC(=O)OC(C)(C)C)ccc2c3c(c(=O)oc12)CCC3,n,n,n,n,n,n
CC(=O)c1ccc(NC(=O)CSc2nnc(Cn3c(=O)sc4ccccc43)n2C)cc1,n,n,n,n,n,n
